HEK cytotox = HEK 293 cell cytotoxicity | HEK 293 viability, ATP luminescence (CellTiter-Glo), 48-72 h | Potency, µM (series often up to 115 µM), without a hit: at the highest dose activity change, negative = cytotoxicity, actives largely listed as inhibitors | 94,000 compounds, 6.6% hits; note: nearly all actives have a fitted effect of over 60% in size
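HEK 293 seeded at 250 cells/well receive compound via pintool. After 48 or 72 hr at 37 degree Celsius, 5% CO2 and 95% humidity, CellTiter-Glo is dispensed and luminescence read following 10 min at room temperature.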
hNpr1 antagonist = blocks ANP-stimulated signaling of human Npr1 receptor; P16066; HEK293 hNpr1 GloSensor cGMP, ANP-stimulated luminescence; Potency, µM (top dose mostly 46.3 µM), for the others: top-dose activity change, negative = inhibition, most hits filed as inhibitors; 76,000 compounds, 1.6% hits; AID 1347048; calls by dose curve; note: nearly all actives have a fitted effect of over 60% in size
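HEK293 cells stably expressing human Npr1 and cGMP GloSensor pGS-40F, loaded 2 h with 2% GloSensor reagent, given compound 30 min at room temperature. Luminescence read before and 20 min after 0.1 nM hNppA.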
FLuc inh = blocks purified firefly luciferase enzyme activity; AID 1347043; purified P. pyralis luciferase, luminescence, biochemical; Potency, µM (titrated, usually from 115 µM), most hits filed as inhibitors; 76,000 compounds, 2.5% hits; P08659; note: nearly all actives have a fitted effect of over 65% in size
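Inhibitors were tested against purified firefly luciferase in a biochemical, low-substrate format (both substrates at 10uM) and luminescence measured with a CCD imager.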
3T3 cytotox = cytotoxic compounds in NIH 3T3 cells. NIH 3T3 viability, CellTiter-Glo ATP luminescence, 48-72 h. Potency, µM (doses to about 96.7 µM), without a hit: top-dose activity change, negative = cytotoxicity, most hits filed as inhibitors. 94,000 compounds, 4.3% hits; note: nearly all actives have a fitted effect of over 55% in size
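NIH 3T3 cells at 400 cells/well received 23 nL of compound by pintool and were incubated 48 or 72 h at 37 °C. Viability was read as ATP-coupled CellTiter-Glo luminescence.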
GPT2 inhibitor = GPT2 alanine aminotransferase inhibition; Q8TD30; Recombinant GPT2, coupled pyruvate oxidase/HRP Amplex Red fluorescence; Potency, µM (doses to about 57.7 µM), for the others: at the top dose activity change, negative = inhibition, most hits filed as inhibitors; 100,000 compounds, 0.25% hits; note: nearly all actives have a fitted effect of over 60% in size
Target sequence (Q8TD30 whole entry, looked up): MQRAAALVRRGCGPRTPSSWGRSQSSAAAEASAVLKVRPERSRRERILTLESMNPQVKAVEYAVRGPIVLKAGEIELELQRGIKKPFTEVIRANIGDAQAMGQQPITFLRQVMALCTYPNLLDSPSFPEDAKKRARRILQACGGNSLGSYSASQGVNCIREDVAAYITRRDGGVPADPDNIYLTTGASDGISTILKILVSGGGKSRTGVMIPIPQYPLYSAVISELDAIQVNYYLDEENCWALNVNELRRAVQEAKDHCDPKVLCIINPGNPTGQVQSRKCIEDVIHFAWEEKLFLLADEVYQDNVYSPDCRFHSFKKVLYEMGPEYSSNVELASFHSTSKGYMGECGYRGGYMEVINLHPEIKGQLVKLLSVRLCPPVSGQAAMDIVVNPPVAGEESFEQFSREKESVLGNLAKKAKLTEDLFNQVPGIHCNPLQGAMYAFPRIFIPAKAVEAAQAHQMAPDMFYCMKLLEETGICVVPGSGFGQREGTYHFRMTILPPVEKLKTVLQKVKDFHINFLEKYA
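Fluorescence read-out: pyruvate from GPT2 turnover coupled to pyruvate oxidase, HRP and Amplex Red (0.2mM ThPP, 0.2U/mL PO and HRP, 50uM Amplex final). Substrates 250uM a-KG, 2mM L-alanine; enzyme 10ng/uL; 30 min RT.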
* = called active by the depositor; ! = not confirmed by another sample; [ ] = another dose, or the depositor's remark. Compounds with a hit are over-represented: about 10% of the library has one in this group of screens. Unless noted, calls come from the whole dose curve; as a rule, active = well fitted curve in the direction sought with a large enough effect; inconclusive = small, poorly fitted or top-dose-only effect, or another doubt; inactive = no such curve, though single readings can be large; an effect the other way counts as inactive or inconclusive. % is set by controls: 0 for no effect and ±100 for the full control effect; potency is the fitted concentration of half-maximal effect.

Results for CCn1cc(S(=O)(=O)N2CCC[C@H](n3c(=O)n(CC4CC4)c4cccnc43)C2)cn1 ?
HEK cytotox: 40µM*; hNpr1 antagonist: 5%; FLuc inh: inactive; 3T3 cytotox: -24%; GPT2 inhibitor: 0%

Results for O=C(NC1CCN(Cc2cccc(-c3ccc(F)cc3F)c2)CC1)c1cccc(Cl)c1 ?
HEK cytotox: 22µM*!; 3T3 cytotox: 16µM*

What do the screens show for `O=C(NCc1cccs1)c1ccc2nnc(-c3cccc(C(F)(F)F)c3)n2c1`?
HEK cytotox: inconclusive; 3T3 cytotox: inconclusive; GPT2 inhibitor: -10%

What do the screens show for `CCC[C@@H]1CN(C(=O)c2cccc(N3CCS(=O)(=O)CC3)c2)C[C@H]1N(C)C`?
HEK cytotox: -2%; hNpr1 antagonist: 3%; FLuc inh: inactive; 3T3 cytotox: -7%; GPT2 inhibitor: inconclusive

What do the screens show for `C=C(COC(=O)C(C)C)C1Oc2cc(C(C)=O)ccc2C1OC(=O)C(C)C` (centres undefined)?
GPT2 inhibitor: 1%[27.3 µM]

What do the screens show for `Cc1ccc(NC(=O)Cn2c(C)cc3nc4n(c(=O)c32)CCCCC4)cc1Cl`?
HEK cytotox: 28µM*; hNpr1 antagonist: -14%; FLuc inh: inactive; 3T3 cytotox: 40µM*; GPT2 inhibitor: inactive

How did COc1ccc(F)cc1-c1ccc(CN2CCC(N[S+](=O)([O-])c3ccc(NC(C)=O)cc3)C2)cc1 (centres undefined) do in these assays?
HEK cytotox: 14µM*; 3T3 cytotox: inconclusive

How did O=C1COc2ccc(Nc3ccccc3F)nc2CN1Cc1ccc(F)cc1 do in these assays?
HEK cytotox: 79µM*; hNpr1 antagonist: -18%[70.6 µM]; FLuc inh: inactive; 3T3 cytotox: inconclusive; GPT2 inhibitor: inactive

How did COc1ccc(-c2ccnc(-c3nnc(C)n3CCN(C)C)c2)cc1OC do in these assays?
HEK cytotox: -17%[172 µM]; hNpr1 antagonist: 6%[70.6 µM]; FLuc inh: inactive; 3T3 cytotox: 25µM*; GPT2 inhibitor: -6%[88.5 µM]

Results for Cc1nn(-c2ccc(F)cc2)c(Oc2ccccc2F)c1CCC(=O)NCC1CC1 ?
HEK cytotox: 50µM*; hNpr1 antagonist: -23%; FLuc inh: inactive; 3T3 cytotox: inconclusive; GPT2 inhibitor: -30%

Results for O=C(Nc1ccc(Cl)cc1)Nc1cccc(-c2cccc(N3CCCC3)n2)c1 ?
GPT2 inhibitor: -8%

What do the screens show for `CC(C)N(Cc1cccc(N2CCN(C(=O)c3c(Cl)cccc3Cl)CC2)c1F)[S+](C)(=O)[O-]`?
HEK cytotox: 79µM*; 3T3 cytotox: inconclusive

What do the screens show for `NC(=O)N1CCCC(C(=O)N2CCN(c3nsc4ccccc34)CC2)C1` (centres undefined)?
HEK cytotox: 25µM*; hNpr1 antagonist: 1%; FLuc inh: inactive; 3T3 cytotox: inconclusive; GPT2 inhibitor: 1%

Results for CN(Cc1ccccc1)Cc1cc(C[C@H]2CNCC[C@H]2CC(=O)NC2CCCCC2)no1 ?
HEK cytotox: inconclusive; hNpr1 antagonist: -3%; FLuc inh: inactive; 3T3 cytotox: 79µM*; GPT2 inhibitor: -18%

Results for Cc1cc(C)cc(C(=O)NC2CCN(c3cc(-c4ccc(F)cc4)[nH]n3)CC2)c1 ?
HEK cytotox: inconclusive; hNpr1 antagonist: 2%; FLuc inh: inactive; 3T3 cytotox: inactive; GPT2 inhibitor: inactive

What do the screens show for `CCc1nc2c(c(-c3ccc(Cl)cc3)n1)CN(Cc1ccsc1)CC2`?
HEK cytotox: inconclusive; hNpr1 antagonist: -2%; FLuc inh: inactive; 3T3 cytotox: inconclusive; GPT2 inhibitor: inactive

Results for CCOc1ccc(C(=O)NCCn2ccn3nc(-c4cc(C)ccc4C)cc3c2=O)cc1 ?
HEK cytotox: inconclusive; hNpr1 antagonist: 2%; FLuc inh: inactive; 3T3 cytotox: -25%; GPT2 inhibitor: 4%

Results for O=C(C[C@@H]1CCNC[C@@H]1Cc1cc(-c2ccccc2)on1)NC1CCCCC1 ?
HEK cytotox: 100µM*; hNpr1 antagonist: -10%[70.6 µM]; FLuc inh: inactive; 3T3 cytotox: inconclusive; GPT2 inhibitor: inactive

How did O=C(O)CCc1ccnc(N2CCCC2)c1 do in these assays?
HEK cytotox: 6%; hNpr1 antagonist: -6%; FLuc inh: inactive; 3T3 cytotox: -5%; GPT2 inhibitor: inactive

What do the screens show for `O=C(c1ccc(Cl)cc1)N1CCC2(CC1)CC(c1cccc(C(F)(F)F)c1)=NO2`?
HEK cytotox: 32µM*; 3T3 cytotox: inconclusive

Results for O=C(c1ccc(F)cc1F)N1CCN(c2cc(-c3ccc(F)cc3)[nH]n2)CC1 ?
HEK cytotox: 40µM*; hNpr1 antagonist: inconclusive; FLuc inh: inactive; 3T3 cytotox: inconclusive; GPT2 inhibitor: inactive

Results for CC(=O)Nc1cccc(-c2cc(C(=O)NCc3c(C)cc(C)[nH]c3=O)c3c(c2)N(C(C)C)CCO3)c1 ?
HEK cytotox: inconclusive; hNpr1 antagonist: 1%; FLuc inh: inactive; 3T3 cytotox: 45µM*; GPT2 inhibitor: 3%

Results for CO/N=C(/C(=O)N[C@@H]1C(=O)N2C(C(=O)[O-])=C(C[n+]3ccn4ncccc43)CS[C@H]12)c1nsc(N)n1 ?
GPT2 inhibitor: 3%

What do the screens show for `O=C(NCCOc1ccccc1)c1cnc2n1CCN(Cc1ccccc1O)CC2`?
HEK cytotox: inconclusive; hNpr1 antagonist: -17%[70.6 µM]; FLuc inh: inactive; 3T3 cytotox: -25%[138 µM]; GPT2 inhibitor: inactive

What do the screens show for `CCc1ccc(NC(=O)N2CC(C(=O)N(C)C)C3(CCOCC3)C2)cc1` (centres undefined)?
HEK cytotox: inactive; hNpr1 antagonist: -1%; FLuc inh: inactive; 3T3 cytotox: -10%; GPT2 inhibitor: inactive

Results for O=C(c1nnc(COc2cc(F)cc(F)c2)n1-c1ccccc1)N1CCC[C@@H]1c1nc2ccccc2[nH]1 ?
HEK cytotox: inconclusive; hNpr1 antagonist: 0%; FLuc inh: inactive; 3T3 cytotox: 32µM*; GPT2 inhibitor: 0%

How did O=C(NC1CCCN(c2cc(-c3ccc(F)cc3)[nH]n2)C1)c1ccc2cc[nH]c2c1 (centres undefined) do in these assays?
HEK cytotox: 35µM*; hNpr1 antagonist: -22%; FLuc inh: 28µM*; 3T3 cytotox: 35µM*; GPT2 inhibitor: -21%

Results for Cc1cc(=O)n(CC(=O)Nc2ccc(C)c(C)c2)c(N2CCC(C)CC2)n1 ?
HEK cytotox: inconclusive; hNpr1 antagonist: -30%; FLuc inh: inactive; 3T3 cytotox: inconclusive; GPT2 inhibitor: inactive

Results for Cn1cc(-c2cnc(Nc3ccc(F)c(Cl)c3)c3c2CCO3)cn1 ?
HEK cytotox: inconclusive; hNpr1 antagonist: -10%[70.6 µM]; FLuc inh: inactive; 3T3 cytotox: -40%[138 µM]; GPT2 inhibitor: -18%[88.5 µM]
